The whole screen tested about 2,500 compounds, of which about 480 (19%) were called active. Not all results are given here. A number with no mark means an inactive call.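 Rule for the calls: active = mean inhibition above about 25% (limit read from the data); inactive = the rest.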
Assay: inhibitors of Wnt3a-driven luciferase in Wnt-LIGHT cells – cell-based, luminescence, single concentration, counter-screen for Gli-SUFU antagonist project, confirmation (AID 651995)
Conditions: Wnt3a-driven luciferase reporter, at 6.25 µM, active compounds read high

In the case of `Cc1ccc(S(=O)(=O)N2C[C@@H]3CCCC[C@@H]3[C@@H](C)[C@H]2c2cn(Cc3ccccc3)c3ccc(F)cc23)cc1`, the inhibition is reported as 30.5% (active).
In the case of `Cc1c(Cl)c([N+](=O)[O-])nn1Cc1ccc(C(=O)N/N=C\c2cc(Cl)ccc2O)o1`, the inhibition is reported as 61.7% (active).
With `CCOC(=O)c1cnc(-n2nc(C)cc2C)nc1NNc1cc(C)nc(-c2ccccc2)n1` the inhibition was 40.7% (active).
With `N#Cc1ccc(C(=O)Nc2nc(-c3cccs3)c(C(=O)C(F)(F)F)s2)cc1` the inhibition was 65.1% (active).
For `c1c2c(cc3sc(N4CCCCC4)nc13)OCCO2`, the inhibition was 85.8% (active).
With `COc1ccc(NS(=O)(=O)c2ccc(N3CCN(CCO)CC3)c([N+](=O)[O-])c2)cc1` the inhibition was 26.4% (active).
For `CN(c1ccc2nc3ccccc3c(=O)n2n1)C1CCCCC1`, the inhibition was 101% (active).
With `O=C(CN1CCN(S(=O)(=O)c2cc(Cl)ccc2Cl)CC1)c1ccc(O)c(O)c1` the inhibition was 73.7% (active).
With `Cc1ccsc1C(=O)OCC(=O)c1cc(C)n(CC2CCCO2)c1C` (configuration not stated) the inhibition was 104% (active).
With `CCCCNc1nc2c(c(=O)n(C)c(=O)n2C)n1Cc1cccc(OC)c1` the inhibition was 36.1% (active).
For `CC(=O)N1CCCc2cc(S(=O)(=O)N3CCCC(C(=O)N4CCN(c5cccc(Cl)c5)CC4)C3)ccc21` (configuration not stated), the inhibition was 29.8% (active).

Compared with `COc1ccccc1N1CCN(Cc2cc(OC)c3c(c2)OCO3)CC1`, `CCCOc1ccccc1C1CC(=O)Nc2cc3c(cc21)OCO3` (configuration not stated) is higher in inhibition: -25% for the first, -18.6% for the second.

First: CCN(CC(=O)Nc1cc(Cl)ccc1C)C(=O)CSCc1ccc(C)cc1
Second: CCOC(=O)c1ccc(NC(=O)Cn2cnc3cc(C)c(C)cc32)cc1
The inhibition of the first is higher: -8.43% for the first, -27.9% for the second.

Compared with `C=CCOC(=O)C1=C[C@@H](c2ccc3c(c2)OCO3)C[C@@H](OCCCCO)O1`, `CN(C)CCN(C(=O)C1CCCCC1)c1nc2cc3c(cc2s1)OCO3` is lower in inhibition: -7.34% for the first, -21.9% for the second.

Compared with `Cc1cc([N+](=O)[O-])c(-c2ccc(/C=N/n3cnnc3)o2)cc1Cl`, `Nc1ccc(C(=O)N2CCN(S(=O)(=O)c3ccc(Cl)cc3)CC2)cc1[N+](=O)[O-]` is lower in inhibition: -8.22% for the first, -13.1% for the second.

Compared with `O=[N+]([O-])c1ccc(N2CCN(CC(O)COc3ccccc3)CC2)cc1` (configuration not stated), `CC(C)c1ccc(OCC(O)CN2CCN(c3ccccn3)CC2)cc1` (configuration not stated) is lower in inhibition: -30.2% for the first, -70.7% for the second.

Compared with `CC1(C)Cc2ccccc2/C(=C/C(=O)c2ccccc2)N1`, `CCN1/C(=C/C(=S)Nc2ccccc2)Sc2ccccc21` is lower in inhibition: 9.91% for the first, -77.3% for the second.

Going from `Cc1nn(C)c(Cl)c1CN1CCC(n2nccc2NC(=O)C2CCCC2)CC1` to `O=C(NC1CCN(C(=S)Nc2ccc(Cl)cc2)CC1)C1CCCCC1`, the inhibition rises from -36.2% to -1.08%.

First: CCCC1=Nc2cc(C(=O)NCc3ccco3)ccc2Sc2ccccc21
Second: Cc1onc(-c2ccccc2)c1C(=O)Nc1ccccc1C#N
The inhibition of the first is lower: -23.7% for the first, -19.9% for the second.

First: CCc1c(C)[nH]c(=S)c(C#N)c1C
Second: COc1ccc2nc(SCC(=O)Nc3c(C)cc(C)cc3C)[nH]c2c1
The inhibition of the first is lower: -19.5% for the first, -15% for the second.

Going from `N#CC(C#N)=CN=c1ccn(Cc2ccc(Cl)cc2Cl)cc1` to `C=CCNC(=S)/N=c1/ccccn1Cc1ccccc1`, the inhibition rises from -5.79% to -4.94%.

First: Cc1ccc(-c2nc(CSCC(=O)NC3CCN(Cc4ccccc4)CC3)c(C)o2)cc1
Second: COc1ccccc1CNC(=O)C1CCN(c2nc3ccccc3o2)CC1
The inhibition of the first is higher: -19.9% for the first, -23.3% for the second.

First: CN(C)C(CNC(=O)Cc1ccc([N+](=O)[O-])cc1)c1ccccc1 (configuration not stated)
Second: CN(C)c1cc[n+](Cc2ccccc2)cc1
The inhibition of the first is lower: -27% for the first, 12.4% for the second.

Going from `C=CCC1(CC=C)CCCN1C(=O)c1cc(COc2ccc(-n3cncn3)cc2)on1` to `CCOC(=O)c1cnc(Nc2nc3ccccc3o2)nc1CSC(=S)N1CCCCC1`, the inhibition falls from -17% to -97.9%.

Compared with `COc1ccc(NS(=O)(=O)c2ccc(NC(C)=O)cc2)cc1OC`, `O=C(Nc1cccc(S(=O)(=O)Nc2ccc(Cl)cc2)c1)c1ccc2c(c1)OCCO2` is lower in inhibition: 13.2% for the first, -22.2% for the second.

First: CC1(C)CC2CC(C)(CN2c2ncnc3ccc(Br)cc23)C1 (configuration not stated)
Second: Cc1ccc(C)c(S(=O)(=O)N2CCN(c3ncnc4sccc34)CC2)c1
The inhibition of the first is higher: 19% for the first, 11.2% for the second.

Compared with `CC1(C)CC(=O)c2c(n(S(=O)(=O)c3ccccc3)c3ccc(NS(=O)(=O)c4ccccc4)cc23)C1`, `O=C1/C(=C/c2ccc(F)cc2)SC(=S)N1NS(=O)(=O)c1ccccc1` is lower in inhibition: 13.1% for the first, 12.4% for the second.

Compared with `COc1ccc(OC)c(Cc2cnc3nc(N)nc(N)c3c2C)c1`, `Brc1c(CSc2nncc3ccccc23)nc2ccccn12` is lower in inhibition: 14.4% for the first, 1.67% for the second.

Compared with `CC(C)(CNC(=O)c1ccc(Cl)c(S(=O)(=O)N2CCc3ccccc3C2)c1)N1CCOCC1`, `COc1ccccc1CCNC(=O)C(=O)NCCC1CCCCN1S(=O)(=O)c1cccs1` (configuration not stated) is higher in inhibition: -21.4% for the first, -17.3% for the second.

First: COc1cccc(-n2cc(C(=O)O)c3ccccc3c2=O)c1
Second: CC(=O)Nc1cccc(OCC(=O)/C=C2\N(C)c3ccccc3C2(C)C)c1
The inhibition of the first is higher: 20.7% for the first, -13.7% for the second.

Compared with `CC(=O)Nc1ccc(NC(=O)c2ccc3c(c2)C(=O)N(c2ccccc2C)C3=O)cc1`, `Cc1ccc(NC(=S)Nc2ccc(F)cc2)cc1` is lower in inhibition: 3.62% for the first, -8.22% for the second.

Compared with `COC(=O)c1ccc(CSc2nnc(N)s2)o1`, `COc1ccc(Cn2c(-c3ccc(Cl)cc3)c[n+]3ccccc23)cc1` is lower in inhibition: -4.51% for the first, -74.3% for the second.

Going from `O=C1/C(=C\c2cccnc2)CN(Cc2ccccc2)C/C1=C\c1cccnc1` to `Cn1c(=O)c2c(nc(NCCc3ccccc3)n2Cc2ccccc2)n(C)c1=O`, the inhibition falls from -9.32% to -9.98%.

Going from `COCCn1c(CN2CCC(Cc3ccccc3)CC2)nc2c1c(=O)n(C)c(=O)n2C` to `COc1ccc(NC(=O)[C@H](NC(=O)[C@@H]2Cc3ccccc3CN2)c2ccccc2)cc1`, the inhibition falls from 16.5% to -2.11%.
